Results on nine molecules are retold here after PubChem BioAssay (NCI).

Some test systems named below: SR leukemia; RPMI-8226 leukemia; OVCAR-8 ovarian; OVCAR-5 ovarian; OVCAR-4 ovarian; SK-OV-3 ovarian; IGROV1 ovarian; HS 578T breast; NCI/ADR-RES ovarian; T-47D breast; BT-549 breast; MDA-MB-435 melanoma; SW-620 colon; MCF7 breast; HCT-116 colon; HCC-2998 colon; KM12 colon; OVCAR-3 ovarian.
What all share (experiment): NCI-60 one-dose screen, 48 h (100 = growth as untreated, 0 = no growth, -100 = all killed)
Holding throughout (settings): 10 µM unless noted

Compounds without any hit were thinned out: in the full panel of roughly 83,000, 20% have a hit.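 In brief: 96-well plates, 48 h treatment, single concentration, percent growth endpoint.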 Values without a mark were called inactive. Calls of active or inactive are those of the source. How the source made its calls: active means growth percent below 10; inactive means the rest.

For `CCNC(=O)N1CCc2cc(OC)c(OCCc3ccc(OC)c(N)c3)cc2C1c1cc(C)c(C)cc1C` (configuration not stated), the growth in the test on SR leukemia was 15.1%; in the test with RPMI-8226 leukemia it was 32.4%; in the test with OVCAR-8 ovarian it was 39%; with OVCAR-5 ovarian, 51.7%; with OVCAR-4 ovarian, 62.6%; in the test on SK-OV-3 ovarian it was 61.4%. Further, the growth was 31.9% in the test with IGROV1 ovarian; 36.1% with HS 578T breast; 20.8% in the test with NCI/ADR-RES ovarian; 52.6% with T-47D breast; 25.6% in the test on BT-549 breast; 17.2% in the test on MDA-MB-435 melanoma. Besides, the growth was 15.7% with SW-620 colon; 22.7% in the test with MCF7 breast; 17.3% in the test with HCT-116 colon; 49.2% in the test with HCC-2998 colon; 33.8% with KM12 colon.
Take `O=C1CCCC2=C1C(c1c[nH]c3ccc(Br)cc13)Cc1cc(Br)ccc1N2` (configuration not stated): the growth in the test on SR leukemia was 33.3%; in the test with RPMI-8226 leukemia, 25.1%; in the test with OVCAR-8 ovarian, 55.3%; with OVCAR-5 ovarian, 66.2%; in the test on OVCAR-4 ovarian, 101%; in the test with SK-OV-3 ovarian, 44.7%. Besides, the growth is 24.1% in the test on IGROV1 ovarian; 27.2% in the test with OVCAR-3 ovarian; 20.2% with HS 578T breast; 21.4% in the test on NCI/ADR-RES ovarian; 39.4% in the test with BT-549 breast; -10.2% (active) in the test with MDA-MB-435 melanoma. The growth was 22.7% in the test on SW-620 colon; 23.4% with MCF7 breast; 19.3% with HCT-116 colon; 68.2% in the test with HCC-2998 colon; 21.7% in the test on KM12 colon.
On to `CCNC(=O)N1CCc2cc(OC)c(OCCc3ccc(OC)cc3)cc2C1c1ccc([N+](=O)[O-])cc1C` (configuration not stated), for which the growth with SR leukemia was 8.11% (active); with RPMI-8226 leukemia, 20.7%; in the test on OVCAR-8 ovarian, 29.1%; in the test with OVCAR-5 ovarian, 40.4%; in the test with OVCAR-4 ovarian, 54%; with SK-OV-3 ovarian it was 51.4%. Further, the growth in the test on IGROV1 ovarian was 24.9%; with HS 578T breast it was 0.838% (active); in the test on NCI/ADR-RES ovarian, 12.2%; in the test with T-47D breast, 53%; with BT-549 breast it was 20.1%; in the test with MDA-MB-435 melanoma, 14.5%. Also, the growth is 23.8% with SW-620 colon; 18.4% with MCF7 breast; 8.8% (active) with HCT-116 colon; 14.5% in the test with HCC-2998 colon; 18.6% with KM12 colon.
Regarding `COc1ccc(NC(=O)CSc2nnc(-c3ccc4nc(-c5ccccc5)[nH]c4c3)o2)cc1`, the growth with SR leukemia is 91.2%; in the test with RPMI-8226 leukemia, 79.1%; in the test on OVCAR-8 ovarian it was 101%; in the test with OVCAR-5 ovarian, 101%; with OVCAR-4 ovarian, 100%; in the test on SK-OV-3 ovarian, 108%. Moreover, the growth in the test on IGROV1 ovarian was 92.9%; in the test on HS 578T breast, 105%; with NCI/ADR-RES ovarian, 101%; in the test on T-47D breast it was 94.7%; in the test on BT-549 breast, 93.5%; with MDA-MB-435 melanoma, 100%. The growth is 104% with SW-620 colon; 86.2% in the test with MCF7 breast; 102% in the test on HCT-116 colon; 114% with HCC-2998 colon; 99.4% in the test on KM12 colon.
Turning to `ClC(Cl)c1nc(-c2ccco2)n2nc(-c3ccccc3)cc2n1`, the growth with SR leukemia was 87.3%; in the test with RPMI-8226 leukemia, -25.5% (active); in the test on OVCAR-8 ovarian, 31.7%; with OVCAR-5 ovarian, 2.76% (active); with OVCAR-4 ovarian, 36.6%; with SK-OV-3 ovarian it was 51%. Moreover, the growth in the test with IGROV1 ovarian is 76.9%; in the test on OVCAR-3 ovarian, -29.9% (active); with HS 578T breast, -2.15% (active); in the test on NCI/ADR-RES ovarian it was 4.02% (active); with BT-549 breast, 87.7%; in the test on MDA-MB-435 melanoma, 24.9%. Further, the growth is 8.35% (active) in the test with SW-620 colon; 1.38% (active) with MCF7 breast; 2.94% (active) with HCT-116 colon; -53.5% (active) in the test on HCC-2998 colon; -27.4% (active) with KM12 colon.
Take `Cc1ccc(NC(=O)N[C@@H](Cc2cc(F)cc(F)c2)C(=O)NC2C(=O)N3C[C@H](O)C[C@H]3C(=O)N3CCCC[C@H]3C(=O)N[C@@H](CO)C(=O)N3C[C@H](C)C[C@H]3C(=O)O[C@H]2C)c(F)c1` (some centres not stated): the growth in the test with SR leukemia was 40.6%; in the test with RPMI-8226 leukemia, 17.6%; in the test with OVCAR-8 ovarian, 44.1%; with OVCAR-5 ovarian, 43.8%; in the test with OVCAR-4 ovarian, 29.8%; in the test on SK-OV-3 ovarian it was 33.7%. The growth in the test with IGROV1 ovarian is 60.6%; in the test with HS 578T breast it was 40.1%; with NCI/ADR-RES ovarian it was 107%; in the test on T-47D breast it was 32.5%; in the test on BT-549 breast, 43.5%; in the test with MDA-MB-435 melanoma, 23.1%. The growth with SW-620 colon is 44.6%; in the test with MCF7 breast it was 18.1%; in the test on HCT-116 colon it was 18.1%; in the test with HCC-2998 colon, 31.2%; in the test with KM12 colon, 45.3%.
As to `Nc1ncc(-c2ccc3ncnc(N4CCc5cc(F)c(Cl)cc54)c3c2)cn1`, the growth in the test on SR leukemia is 18%; with RPMI-8226 leukemia, -14.7% (active); in the test with OVCAR-8 ovarian, 33.5%; in the test on OVCAR-5 ovarian, 19.8%; in the test with OVCAR-4 ovarian it was 31.7%; in the test with SK-OV-3 ovarian, 20.5%. The growth in the test with IGROV1 ovarian was -11.2% (active); in the test with OVCAR-3 ovarian, 13.5%; with HS 578T breast, -12.8% (active); in the test with NCI/ADR-RES ovarian, 38.4%; with MDA-MB-435 melanoma it was 27.1%; in the test with SW-620 colon, 40.7%. The growth with MCF7 breast is 11.9%; in the test with HCT-116 colon, 20.5%; in the test with HCC-2998 colon, 31.6%; in the test with KM12 colon it was 50.6%.
Take `CC(=O)N1N=C(c2cccc(-n3cccc3)c2)CC1c1cccc(F)c1` (configuration not stated): the growth in the test with SR leukemia is 96.2%; in the test with RPMI-8226 leukemia it was 93.7%; with OVCAR-8 ovarian, 98.2%; in the test on OVCAR-5 ovarian, 95.8%; in the test on OVCAR-4 ovarian, 101%; in the test with SK-OV-3 ovarian, 97.3%. Moreover, the growth in the test with IGROV1 ovarian was 96.9%; in the test on HS 578T breast it was 91%; in the test on NCI/ADR-RES ovarian, 95.9%; in the test with T-47D breast, 89%; in the test with BT-549 breast it was 126%; in the test with MDA-MB-435 melanoma, 102%. Besides, the growth is 96% in the test with SW-620 colon; 75.1% with MCF7 breast; 92.5% with HCT-116 colon; 106% with HCC-2998 colon; 103% with KM12 colon.
Take `CC(=O)c1cc(C(=O)N2c3ccccc3Sc3ccccc32)n2ccc3ccccc3c12`: the growth is 16.6% with SR leukemia; 50.3% with RPMI-8226 leukemia; 32.7% in the test with OVCAR-8 ovarian; 69.7% with OVCAR-5 ovarian; 73.6% in the test on OVCAR-4 ovarian; 48.7% in the test on SK-OV-3 ovarian. The growth with IGROV1 ovarian is 49.9%; in the test with HS 578T breast, 16%; in the test with NCI/ADR-RES ovarian, 13.4%; in the test with T-47D breast, 27.5%; in the test with BT-549 breast, 37%; with MDA-MB-435 melanoma it was 0.748% (active). Besides, the growth in the test with SW-620 colon was 26.3%; in the test on MCF7 breast, 17.8%; with HCT-116 colon it was 24.4%; in the test on HCC-2998 colon it was 74.9%; in the test with KM12 colon, 31.7%.
